This is one part of a sample in which hits are shown more often than they occur.
HT1080-NT tox – qHTS for induction of synthetic lethality in tumor cells producing 2HG: qHTS for the HT-1080-NT fibrosarcoma cell line; Potency, µM (doses to about 46.1 µM), for inactives: at the highest dose activity, negative = less viability, most hits filed as cytotoxic; 1.6% of 360,000 active; HT-1080-NT fibrosarcoma viability, CellTiter-Glo ATP luminescence, 48 h;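 also: NT is the 2HG producing partner of a matched IDH1 knockdown line; potency is read from the fitted curve at half-maximal effect; 0% = DMSO-treated cells and -100% = media-only wells without cells; nearly all actives have a fitted effect of over 55% in size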
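Luminescent CellTiter-Glo readout after 48 hours of compound exposure at 37 degrees C defined viability of HT-1080-NT cells. Activity was normalized to DMSO wells and cell-free media wells; concentration-response curves were fitted and assigned curve classes.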
DT40 TDP1 no CPT – qHTS for Inhibitors of human tyrosyl-DNA phosphodiesterase 1 (TDP1): qHTS in cells in absence of CPT; DT40 Tdp1-/- hTDP1 cells, no CPT, ATP luminescence, 48 h; Potency, µM (series often up to 46.2 µM), inactives show at the highest dose activity change, negative = growth inhibition, usual class: inhibitors; 15% of 420,000 active; AID 686978, 2013; also: potency is read from the fitted curve at half-maximal effect; nearly all actives have a fitted effect of over 55% in size
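A cellular qHTS used chicken DT40 cells lacking endogenous Tdp1 but carrying stably transfected human TDP1. Compounds were applied without camptothecin, and cell growth kinetics were judged by ATP-dependent luminescence after ≥48 hr.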
TDP1 cell CPT – qHTS for Inhibitors of human tyrosyl-DNA phosphodiesterase 1 (TDP1): qHTS in cells in presence of CPT; chicken DT40 Tdp1-/-;hTDP1 cells + 20 nM CPT, ATP luminescence, 48 h; Potency, µM (titrated, usually from 46.2 µM), without a hit: at the top dose activity change, negative = growth inhibition, usual class: inhibitors; 12% of 420,000 active; AID 686979, 2013; also: potency is read from the fitted curve at half-maximal effect; nearly all actives have a fitted effect of over 55% in size
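Cell growth measured by CellTiter-Glo luminescence after a minimum 48 h, 37 C compound exposure with 20 nM CPT in Tdp1-knockout DT40 cells stably expressing hTDP1, seeded 400/well; qHTS titration format.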
IL-1B inflam inh – qHTS for Inhibitors of Inflammasome Signaling: IL-1-beta AlphaLISA Primary Screen; THP-1 LPS/ATP IL-1B secretion, AlphaLISA, 16 h; active compounds read low; activity change, % at 57.5 µM; 4.7% of 360,000 active; AID 743279, 2014; in the data active = activity change below about -50%; inconclusive = mostly about -30% to -49%
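THP-1 cells pretreated 1 hr with compounds (up to 57.5 uM final), then stimulated with LPS (250 ng/mL final) plus ATP (1.25 mM final); secreted IL-1B measured by AlphaLISA after 16 hr, decreased signal indicating inhibition.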
HT1080 IDH1KD tx – qHTS for induction of synthetic lethality in tumor cells producing 2HG: qHTS for the HT-1080-IDH1KD cell line | Potency, µM (titrated, usually from 46.1 µM), inactives show at the top dose activity, negative = toxicity, usual class: cytotoxic | AID 686971, 2013 | HT-1080 IDH1 knockdown viability, ATP luminescence, 48 h | 2% of 360,000 active;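 also: potency is read from the fitted curve at half-maximal effect; 0% = DMSO wells and -100% = cell-free medium wells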
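Knockdown cells (IDH1KD HT-1080) received compounds 2 h after plating at 750 cells/well and were kept 48 h at 37 °C in 5% FBS RPMI. A CellTiter-Glo luminescence read gave % activity for curve fitting.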
ALOX12 inh – Primary qHTS assay for inhibitors of human arachidonate 12S-lipoxygenase (ALOX12): Round 2; Polyunsaturated fatty acid lipoxygenase ALOX12 (Homo sapiens), P18054; purified 12hLO, xylenol orange hydroperoxide absorbance; Potency, µM (series often up to 108 µM), for inactives: at the top dose activity change, negative = inhibition, most hits filed as inhibitors; 1.1% of 580,000 active; AID 1671190, 2021; also: potency is read from the fitted curve at half-maximal effect
Target sequence (P18054 whole entry, looked up): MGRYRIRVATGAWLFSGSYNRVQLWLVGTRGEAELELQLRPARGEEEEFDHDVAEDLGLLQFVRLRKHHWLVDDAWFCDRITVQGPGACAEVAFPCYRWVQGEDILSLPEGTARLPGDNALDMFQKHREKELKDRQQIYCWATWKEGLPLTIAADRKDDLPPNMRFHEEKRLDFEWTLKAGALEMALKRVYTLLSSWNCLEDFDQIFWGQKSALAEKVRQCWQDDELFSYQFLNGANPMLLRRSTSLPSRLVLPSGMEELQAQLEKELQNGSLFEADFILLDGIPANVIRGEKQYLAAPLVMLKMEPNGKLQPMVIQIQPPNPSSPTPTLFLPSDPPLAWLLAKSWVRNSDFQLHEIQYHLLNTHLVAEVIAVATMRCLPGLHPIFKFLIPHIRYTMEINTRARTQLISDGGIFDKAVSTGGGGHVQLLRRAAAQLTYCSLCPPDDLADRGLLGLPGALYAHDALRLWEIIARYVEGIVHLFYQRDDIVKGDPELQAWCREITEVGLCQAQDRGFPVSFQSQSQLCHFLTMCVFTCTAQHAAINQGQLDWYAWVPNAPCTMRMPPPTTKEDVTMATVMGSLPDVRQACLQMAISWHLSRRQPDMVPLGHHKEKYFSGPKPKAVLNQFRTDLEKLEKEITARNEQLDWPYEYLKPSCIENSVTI
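Purified human 12hLO at 150 nM in 25 mM Hepes, 0.01% Triton X-100, pH 7.0, preincubated 15 min at room temperature with compound. Reaction started with 40 uM arachidonic acid, 30 min at room temperature. Hydroperoxide measured by Fe-xylenol orange, 573/405 nm absorbance ratio.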
* marks the source's active call; other numbers are inactive results; ? = inconclusive; . = not tested or not shown; [ ] = remark or other dose. Unless noted, calls follow the shape of the dose curve; as a rule, active = well fitted curve in the direction sought with a large enough effect; inconclusive = small, poorly fitted or top-dose-only effect, or another doubt; inactive = no such curve, though single readings can be large; an effect the other way counts as inactive or inconclusive. Unless noted, % is scaled to controls: 0 for no effect and ±100 for the full control effect.

SMILES	HT1080-NT tox	DT40 TDP1 no CPT	TDP1 cell CPT	IL-1B inflam inh	HT1080 IDH1KD tx	ALOX12 inh
CCOC(=O)c1ccc(NC(=O)C(CC)Sc2nnc3c4ccccc4n(C)c3n2)cc1 (stereo not drawn)	.	18.4µM*	16.4µM*	.	.	-12.2%
CC(C)C(=O)/C(C#N)=C\c1ccc(C#N)cc1	.	.	.	.	.	-15.8%
COc1ccc2cc(C(=O)C3CCCN(C(=O)CSc4nnc(C)o4)C3)ccc2c1 (stereo not drawn)	-45.8%	20.6µM*	18.4µM*	-21.5	?	-11.6%
O=S(=O)(c1ccccc1)c1nc(-c2cccs2)oc1NCC1CCCO1 (stereo not drawn)	-0.6%	?	-12.1%	-19.9	0.4%	?
O=C1NCCCCCCN(Cc2ccncc2)[C@@H]2CN(C(=O)NCCc3ccccc3)CC[C@H]12	.	.	.	.	.	8.5%
CC(C)c1nnc2ccc(N3CCCCCC3)nn12	.	.	.	.	.	-7.9%
O=C(Cn1cnc2ccc(Br)cc2c1=O)N1CCCC1c1ccc2c(c1)OCCCO2 (stereo not drawn)	.	.	.	.	.	-12.8%
COCCOC1CCOC2(CCN(C(=O)c3ccc(OC)c(OC)c3)CC2)C1 (stereo not drawn)	.	.	.	.	.	31.3%
COc1ccc(CCNC(=O)c2ccccc2NC(=O)CN2CCN(c3ccccc3O)CC2)cc1	-11.4%	10.3µM*	?	-28.8	-14.2%	4.8%
CCCCN(CCC(=O)NCCCOC)C(=O)c1ccoc1	.	.	.	.	.	12.1%
CCCCCCCCCCOC(=O)C[N+](C)(C)Cc1ccccc1	.	.	.	.	.	44.7µM*
COc1ccccc1-c1nnc(NC(=O)c2ccccc2F)o1	0.9%	?	?	3.9	-18.6%	23.1%
Cc1nnc2ccc(SCC(=O)Nc3ccc(Cl)cc3Cl)nn12	.	.	.	.	.	5.1%
COc1ccc(C[C@H](NC(=O)C2=C[C@@H](NC(=O)Nc3ccccc3Br)[C@@H](O)[C@H](O)C2)C(N)=O)cc1	.	.	.	.	.	-6.2%
O=C(c1ccc(CS(=O)c2cccc(Cl)c2)o1)N1CCOCC1 (stereo not drawn)	0.4%	17.4%	-11.4%	8.6	1.6%	-24.0%
NC(=O)c1sc2nc3c(c(-c4ccco4)c2c1N)CCC3	0.0%	14.1µM*	?	-80.0*	-25.6%	-51.6%
O=c1c2sc3ccccc3c2n(Cc2ccc(F)cc2)c(=O)n1Cc1ccccc1	.	-3.0%	-9.2%	.	.	-2.1%
CCOC(=O)c1c(C)[nH]c(C)c1S(=O)(=O)N(C)CC(=O)N1CCN(c2ccccc2OC)CC1	.	?	18.4µM*	.	.	-26.4%
CCN(CC)CCOc1c(Br)ccc2c1sc1nc3n(c(=O)c12)CCC3	?	20.6µM*	?	-63.8*	?	137.3%[57.4 µM]
O=C(OCc1ccc(C(=O)c2ccccc2)cc1)c1cccc(-c2nnc(-c3ccccc3)o2)c1	4.3%	?	15.8µM*	-8.7	7.4%	11.0%
CCOc1ccccc1CN(CCc1ccc2c(c1)OCO2)Cc1ccccn1	-25.4%	16.4µM*	?	-10.1	?	0.0%
COc1ccc(OCCn2c(=N)n(CCO)c3ccccc32)cc1	-4.9%	?	-18.4%	-15.8	-10.1%	0.0%
CCCCOc1ccc(/C=C/C(=O)c2ccc(Br)cc2)cc1	.	.	.	.	.	28.1%
CS(=O)(=O)N(Cc1ccccc1)c1ccc(C(=O)N2CCN(c3cccc(Cl)c3)CC2)cc1	?	14.1µM*	11.2µM*	?	?	27.0%

Screens as filed in PubChem BioAssay.
